Compound activity (PubChem)
The entries come from a sample that favours hits as a whole.
D1 mod: allosteric modulators of human D1 dopamine receptor | AID 641 | actives 5.9% (n = 58,000) | B-score at 10 µM | P21728 | HEK293 D1, CRE-luciferase, dopamine EC30 potentiation; actives deviate in either direction;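 active = luminescence count or its row- and column-corrected plate score outside the 99.7% band of the plate's sample wells, on either side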
DAT uptake mod: human DAT dopamine uptake with cocaine, either direction. Q01959. AID 449768. actives 1.3% (n = 110,000). B-score at 10 µM. LLC-PK1 hDAT cells, [14C]-dopamine uptake with cocaine IC80; actives deviate in either direction;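 active = Z score or B-score, a plate-position-corrected score, falls beyond the plate's 99.7% confidence bounds, in either direction; inactive = both scores lie inside the 99.7% bounds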
Target sequence (Q01959 whole entry, looked up): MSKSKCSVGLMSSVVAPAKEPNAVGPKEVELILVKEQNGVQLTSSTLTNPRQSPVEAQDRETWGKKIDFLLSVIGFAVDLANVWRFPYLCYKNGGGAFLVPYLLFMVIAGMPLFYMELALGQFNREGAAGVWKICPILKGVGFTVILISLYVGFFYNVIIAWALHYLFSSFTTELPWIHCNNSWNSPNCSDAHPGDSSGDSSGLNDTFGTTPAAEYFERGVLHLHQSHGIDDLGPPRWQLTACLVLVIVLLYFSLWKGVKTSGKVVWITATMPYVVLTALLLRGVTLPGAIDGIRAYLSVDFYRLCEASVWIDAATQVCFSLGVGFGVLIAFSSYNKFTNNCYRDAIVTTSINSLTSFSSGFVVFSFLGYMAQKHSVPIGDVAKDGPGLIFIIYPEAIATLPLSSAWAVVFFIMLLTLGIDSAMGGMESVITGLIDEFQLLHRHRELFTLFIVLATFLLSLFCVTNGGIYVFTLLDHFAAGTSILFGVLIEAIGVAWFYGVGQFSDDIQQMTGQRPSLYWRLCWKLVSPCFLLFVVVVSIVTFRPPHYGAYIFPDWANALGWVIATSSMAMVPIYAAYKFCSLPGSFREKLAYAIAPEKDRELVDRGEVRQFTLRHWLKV
BAP1 inh: inhibitors of human BAP1 deubiquitinase; actives 0.48% (n = 72,000); calls only at 20 µM; recombinant BAP1, Ub-AMC hydrolysis fluorescence kinetic; stronger effect = lower value; Q92560;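 active = activity remaining at or below 50% of control, provided the compound also passes the data quality filters; inactive = the rest, including low values that fail the filters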
Large screens that a line does not name were inactive.

C=CCCC(C)(O)C#CCN1CCCCC1 (stereo not drawn)	none (no result: D1 mod, DAT uptake mod)
CC(=O)Nc1ccc(N2C(C(C)=O)=NN(c3ccccc3)C2c2cccs2)cc1 (stereo not drawn)	none (no result: D1 mod, BAP1 inh)
COc1ccc(-c2cc3nc4n(c(=O)c3s2)CCC4)cc1	D1 mod -5.88
O=S1(=O)Nc2c(ccc3cccnc23)-c2ccccc21	D1 mod -3.6
COc1cc(NC(=O)C(C(C)C)N2C(=O)c3ccccc3C2=O)c(OC)cc1Cl (stereo not drawn)	none (no result: D1 mod, DAT uptake mod)
Cc1ccccc1NC1=NC(C)(C)N=C(N)N1	none
COc1ccc(CNc2ccc(-c3ccccc3OC)nn2)cc1	DAT uptake mod 3.2 (no result: D1 mod, BAP1 inh)
CC(C(=O)O)N1C(=O)C2C3CCC(C3)C2C1=O (stereo not drawn)	none (no result: D1 mod, DAT uptake mod)
C1=C(c2ccccc2)CCN(c2nc3ccccc3n3cnnc23)C1	none
Brc1cnn(-c2nc(N3CCOCC3)nc(N3CCOCC3)n2)c1	D1 mod 3.56 (no result: DAT uptake mod)
O=C(Nc1ccc(NC(=O)C23CC4CC(CC(C4)C2)C3)cn1)c1ccco1	none
CC1Cc2ccccc2N1C(=O)CSC1=NCCS1 (stereo not drawn)	none (no result: BAP1 inh)
Cn1nnnc1SCC(=O)Nc1ccccn1	none (no result: D1 mod, BAP1 inh)
Cc1cc2nc(CCN(C(=S)NCC(C)C)C3CCCC3)[nH]c2cc1C	DAT uptake mod 2.66 (no result: D1 mod, BAP1 inh)
COC(=O)c1ccccc1NC(=O)CSc1ccccc1	DAT uptake mod -9
COc1ccc(-n2nc3c(c2NC(=O)c2c(OC)cccc2OC)CSC3)cc1	none (no result: D1 mod, DAT uptake mod)
CCc1nc(NCCCCCO)c2nnn(Cc3ccccc3F)c2n1	none (no result: D1 mod, BAP1 inh)
CCOC(=O)c1c(NC(=O)c2ccccc2F)sc(C(=O)Nc2ccc3c(c2)OCO3)c1C	none (no result: D1 mod, DAT uptake mod)
Nc1c(C(=O)N2CCCCC2)sc(=S)n1-c1ccccc1	DAT uptake mod 2.7
O=S(=O)(Cc1cc(Oc2ccccc2)nc(-c2ccccc2)n1)c1ccccc1	none (no result: D1 mod, BAP1 inh)
Cc1ccc(NC2=NC3(CCCCC3)N=C(N)N2)c(C)c1	D1 mod -4.1
CCOC(=O)c1sc(=S)n(C)c1N	D1 mod 4.5
N#Cc1nc(-c2ccccc2)oc1N1CCCCC1	none (not shown: BAP1 inh)
Cc1cccc2[nH]c(-c3ccc(N)cc3)nc12	none (no result: D1 mod, DAT uptake mod)
O=c1[nH]c(=O)n(CCO)c2n[nH]nc12	none (no result: D1 mod, DAT uptake mod)
COC(=O)c1nn(-c2ccccc2)c(Cl)c1/C=N/OCc1ccc(C)cc1	DAT uptake mod 1.6 (no result: D1 mod, BAP1 inh)
CC1=C(C(=O)OC(C)C)C(c2coc3ccc(Cl)cc3c2=O)C2=C(CCCC2=O)N1 (stereo not drawn)	none (no result: D1 mod, DAT uptake mod)
COc1ccc(CCNC(=O)c2cnn3c(C(F)F)cc(C)nc23)cc1OC	none (no result: D1 mod, BAP1 inh)
Cn1c(=O)c(C(=O)Nc2ncccc2O)c(O)c2ccccc21	DAT uptake mod 2.2 (no result: BAP1 inh)
Cc1cc(C(=O)NCc2cc(C)n(C)n2)sc1-c1ccccc1	D1 mod -3.2
COc1cc(OC)cc(C(=O)Nc2ccccc2-c2nc3ccccc3[nH]2)c1	none (no result: D1 mod, DAT uptake mod)
C=C(C)CSc1nc2c(c(=O)[nH]c(=O)n2C)n1Cc1ccccc1	D1 mod 11
O=C1c2ccc([N+](=O)[O-])cc2C(=O)N1CC1CCCO1 (stereo not drawn)	none (no result: D1 mod, DAT uptake mod)
Cc1ccc2nc3sc(C(=O)N4CCOCC4)c(N)c3cc2c1	D1 mod -5.5
CN(C)c1ccc(-c2nc3ccccc3n2C)cc1	D1 mod -5.1 (not shown: BAP1 inh)
CCCCOC(=O)C1=C(C)NC(=O)NC1c1cccc(F)c1 (stereo not drawn)	none (no result: D1 mod, DAT uptake mod)
O=C1c2ccc([N+](=O)[O-])cc2C(=O)N1C1C(=O)N(c2ccc(Br)cc2)C1c1ccc2c(c1)OCO2 (stereo not drawn)	none (no result: D1 mod, DAT uptake mod)
CN(C)c1ccc(C2SCCN2C(=O)c2cc3ccccc3oc2=O)cc1 (stereo not drawn)	none (no result: D1 mod, DAT uptake mod)
CCOC(=O)N1CCN(Cc2nc(N)nc(Nc3ccc(OC)cc3)n2)CC1	none (no result: D1 mod, BAP1 inh)
CN(C)c1nc(N)nc(-c2cccnc2)n1	D1 mod 4.6
Cc1ccccc1Cc1c(C)nc2nc(SCC(=O)NCc3ccco3)nn2c1C	DAT uptake mod -7.9 (no result: D1 mod, BAP1 inh)
CCN(CC)CC(=O)N(C)c1c(N)n(C)c(=O)[nH]c1=O	none (no result: D1 mod, DAT uptake mod)
c1ccc(N2CCN(c3nc4ccccc4n4cnnc34)CC2)cc1	none (no result: D1 mod, BAP1 inh)
CC(C)Sc1nc2c(c(=O)[nH]c(=O)n2C)n1Cc1ccc(Cl)cc1	D1 mod 23
CC(O)C(=O)C12CC3CC(CC(C3)C1)C2 (stereo not drawn)	none (no result: D1 mod, DAT uptake mod)
Cc1cccc(Nc2ncc3c(n2)CC(C)CC3=O)c1 (stereo not drawn)	none
O=C(c1ccc2ccccc2c1)N1CCN(c2ccc([N+](=O)[O-])cc2)CC1	none (no result: D1 mod, DAT uptake mod)
Cc1cc(C)nc(Sc2ncnc3sc4c(c23)CCC4)n1	none (no result: D1 mod, BAP1 inh)
CCCN=C(C)c1c(-c2ccccc2)[nH]n(-c2nc3ccccc3s2)c1=O	none (no result: D1 mod, BAP1 inh)
CCC(C)(C(=O)Nc1ccc2c(c1)OCCO2)N(C(C)=O)c1ccc(C(N)=O)cc1 (stereo not drawn)	DAT uptake mod -2.8
CCOc1ccc(NC(=O)C(C)Sc2nnnn2C)cc1 (stereo not drawn)	none
CC(C)c1ccc(NC(=O)N(CCc2nc3ccccc3[nH]2)C2CCCC2)cc1	none (no result: D1 mod, BAP1 inh)
CCOc1cc(CN2CCN(CCOCCO)CC2)ccc1OC	DAT uptake mod -2.7 (no result: D1 mod, BAP1 inh)
COc1ccc(-c2nnc3sc(CN4C(=O)c5ccccc5C4=O)nn23)cc1	none
Cc1nccn1CCC(N)=O	none (no result: D1 mod, DAT uptake mod)
Cn1c(=O)[nH]c(=O)c2c1nc(N1CCCCCC1)n2CCSc1nc2ccccc2o1	none (no result: D1 mod, DAT uptake mod)
CC(O)CNc1nc2ccccc2n1-c1ncnc2sc3c(c12)CCC3 (stereo not drawn)	DAT uptake mod 2.8
CCCNc1cc(C)oc(=O)c1C(=O)CCC	none (no result: D1 mod, BAP1 inh)
Cc1nc2ccc(-c3ccccc3)cc2o1	DAT uptake mod 0.819
CCOC(=O)N1CCC(N2Cc3cccc(C(=O)Nc4ccc(F)cc4)c3C2=O)CC1	none (no result: D1 mod, BAP1 inh)
Cc1cccc(NC(=O)c2cc3ccccc3o2)c1	none
COc1cccc(N=Cc2c(O)n(-c3cccc(C)n3)c(=O)c3ccccc23)c1	none (no result: D1 mod, BAP1 inh)
CCOC(=O)c1c(NC(=O)CSc2nnc(-c3cccc(C)c3)n2CC)sc(C(C)=O)c1C	none (no result: D1 mod, BAP1 inh)
CCN(C=Nc1sc2c(c1C#N)CC(C)(C)NC2(C)C)CC	none (no result: D1 mod, DAT uptake mod)
O=c1[nH]n(-c2cccc3cccnc23)c(=O)c2ccccc12	none
CCn1c(-c2ccc(N(C)C)cc2)nc2ccccc21	D1 mod -4.9
Cc1cc(C)c2c(n1)nn1c(N3CCN(c4ccccc4)CC3)cc(C)nc21	D1 mod -4.13
Cc1ccc(C(C)C)c(OCC(=O)Nc2ccccc2N2CCN(C)CC2)c1	none (no result: D1 mod)
COc1ccc(C(=O)N2CCCCC2)cc1S(=O)(=O)Nc1cccc(Br)c1	none (no result: D1 mod, DAT uptake mod)
COC(=O)c1cc(-c2ccccc2)sc1N	none (no result: D1 mod, BAP1 inh)
N#Cc1c(SCC(N)=O)nsc1SCc1ccc(Cl)cc1	none
Oc1ccccc1N=Nc1nc(-c2ccccc2)c(-c2ccccc2)[nH]1	none (no result: D1 mod, BAP1 inh)
CCOc1cccc2sc(NC(=O)c3ccc(S(=O)(=O)N(CC)CC)cc3)nc12	none (no result: D1 mod, DAT uptake mod)
Cc1nc2cc(N3CCN(C)CC3)c(NC(=O)Cc3ccccc3)cc2c(=O)n1Cc1ccccc1	D1 mod -2.4
CCOC(=O)c1sc(NC(=O)CSc2nnc(C(C)C)n2CC)nc1C	DAT uptake mod 2.5
Nc1nonc1C(=O)OCC(=O)c1ccc(Br)cc1	none (no result: D1 mod, DAT uptake mod)
CCSc1nnc(NC(=O)c2cnccn2)s1	none
O=[N+]([O-])c1ccc(N2CCCCC2)cc1NCCc1ccccc1	none (no result: D1 mod, DAT uptake mod)
COc1ccc(-n2c(SCC(=O)N3CCCC3)nc3c([nH]c4ccccc43)c2=O)cc1	none (no result: DAT uptake mod)
